We go through 16 targets from the supplement of paper PMC12067093, “Discovery and optimisation of a covalent ligand for TRIM25 and its application to targeted protein ubiquitination” (Chemical Science, 2025).

About 21,000 targets were measured; listed, in parts, are those with the largest changes and a random draw of the rest.
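Further: competitive chemoproteomic profiling in live THP-1 cells with an iodoacetamide desthiobiotin (IA-DTB) probe, comparing probe-labelled peptide intensities in compound-treated cells against DMSO-treated controls.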

Sequence of UniProt Q9H7D7 (Q9H7D7 whole entry, looked up): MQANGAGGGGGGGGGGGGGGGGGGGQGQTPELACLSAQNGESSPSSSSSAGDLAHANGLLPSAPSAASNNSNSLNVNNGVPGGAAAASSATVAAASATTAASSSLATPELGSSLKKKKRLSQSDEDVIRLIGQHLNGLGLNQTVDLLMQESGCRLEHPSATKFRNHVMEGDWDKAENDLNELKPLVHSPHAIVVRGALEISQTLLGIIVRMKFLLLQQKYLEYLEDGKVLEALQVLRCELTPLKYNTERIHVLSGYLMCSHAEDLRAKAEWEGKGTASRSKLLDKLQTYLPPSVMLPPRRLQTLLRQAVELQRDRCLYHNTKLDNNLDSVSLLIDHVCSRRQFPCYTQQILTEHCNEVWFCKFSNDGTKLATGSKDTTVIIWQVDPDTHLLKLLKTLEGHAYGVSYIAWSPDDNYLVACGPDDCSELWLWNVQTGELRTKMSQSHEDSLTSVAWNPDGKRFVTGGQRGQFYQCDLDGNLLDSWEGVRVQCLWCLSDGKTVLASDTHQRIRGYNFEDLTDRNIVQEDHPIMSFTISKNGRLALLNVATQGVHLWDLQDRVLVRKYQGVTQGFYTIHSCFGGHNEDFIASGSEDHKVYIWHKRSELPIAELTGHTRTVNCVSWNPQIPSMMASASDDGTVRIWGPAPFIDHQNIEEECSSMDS
Sequence of UniProt Q9NXH9 (Q9NXH9 whole entry, looked up): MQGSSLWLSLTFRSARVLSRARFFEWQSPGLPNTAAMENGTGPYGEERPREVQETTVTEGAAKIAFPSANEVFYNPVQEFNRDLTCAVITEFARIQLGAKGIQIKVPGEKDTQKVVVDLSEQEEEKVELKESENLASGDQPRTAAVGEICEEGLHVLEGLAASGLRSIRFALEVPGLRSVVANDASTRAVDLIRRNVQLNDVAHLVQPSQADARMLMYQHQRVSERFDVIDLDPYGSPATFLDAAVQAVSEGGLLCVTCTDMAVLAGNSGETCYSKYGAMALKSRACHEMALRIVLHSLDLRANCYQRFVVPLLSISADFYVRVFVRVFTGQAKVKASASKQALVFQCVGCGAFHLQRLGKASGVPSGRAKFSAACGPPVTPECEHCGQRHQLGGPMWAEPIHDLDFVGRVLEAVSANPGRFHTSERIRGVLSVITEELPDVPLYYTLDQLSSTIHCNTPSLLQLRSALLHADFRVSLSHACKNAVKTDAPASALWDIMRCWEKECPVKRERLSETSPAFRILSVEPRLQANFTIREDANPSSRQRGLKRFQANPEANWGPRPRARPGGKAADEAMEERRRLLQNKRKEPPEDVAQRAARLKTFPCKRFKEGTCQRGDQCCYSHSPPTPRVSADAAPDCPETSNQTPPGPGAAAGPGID
Sequence of UniProt Q14146 (Q14146 whole entry, looked up): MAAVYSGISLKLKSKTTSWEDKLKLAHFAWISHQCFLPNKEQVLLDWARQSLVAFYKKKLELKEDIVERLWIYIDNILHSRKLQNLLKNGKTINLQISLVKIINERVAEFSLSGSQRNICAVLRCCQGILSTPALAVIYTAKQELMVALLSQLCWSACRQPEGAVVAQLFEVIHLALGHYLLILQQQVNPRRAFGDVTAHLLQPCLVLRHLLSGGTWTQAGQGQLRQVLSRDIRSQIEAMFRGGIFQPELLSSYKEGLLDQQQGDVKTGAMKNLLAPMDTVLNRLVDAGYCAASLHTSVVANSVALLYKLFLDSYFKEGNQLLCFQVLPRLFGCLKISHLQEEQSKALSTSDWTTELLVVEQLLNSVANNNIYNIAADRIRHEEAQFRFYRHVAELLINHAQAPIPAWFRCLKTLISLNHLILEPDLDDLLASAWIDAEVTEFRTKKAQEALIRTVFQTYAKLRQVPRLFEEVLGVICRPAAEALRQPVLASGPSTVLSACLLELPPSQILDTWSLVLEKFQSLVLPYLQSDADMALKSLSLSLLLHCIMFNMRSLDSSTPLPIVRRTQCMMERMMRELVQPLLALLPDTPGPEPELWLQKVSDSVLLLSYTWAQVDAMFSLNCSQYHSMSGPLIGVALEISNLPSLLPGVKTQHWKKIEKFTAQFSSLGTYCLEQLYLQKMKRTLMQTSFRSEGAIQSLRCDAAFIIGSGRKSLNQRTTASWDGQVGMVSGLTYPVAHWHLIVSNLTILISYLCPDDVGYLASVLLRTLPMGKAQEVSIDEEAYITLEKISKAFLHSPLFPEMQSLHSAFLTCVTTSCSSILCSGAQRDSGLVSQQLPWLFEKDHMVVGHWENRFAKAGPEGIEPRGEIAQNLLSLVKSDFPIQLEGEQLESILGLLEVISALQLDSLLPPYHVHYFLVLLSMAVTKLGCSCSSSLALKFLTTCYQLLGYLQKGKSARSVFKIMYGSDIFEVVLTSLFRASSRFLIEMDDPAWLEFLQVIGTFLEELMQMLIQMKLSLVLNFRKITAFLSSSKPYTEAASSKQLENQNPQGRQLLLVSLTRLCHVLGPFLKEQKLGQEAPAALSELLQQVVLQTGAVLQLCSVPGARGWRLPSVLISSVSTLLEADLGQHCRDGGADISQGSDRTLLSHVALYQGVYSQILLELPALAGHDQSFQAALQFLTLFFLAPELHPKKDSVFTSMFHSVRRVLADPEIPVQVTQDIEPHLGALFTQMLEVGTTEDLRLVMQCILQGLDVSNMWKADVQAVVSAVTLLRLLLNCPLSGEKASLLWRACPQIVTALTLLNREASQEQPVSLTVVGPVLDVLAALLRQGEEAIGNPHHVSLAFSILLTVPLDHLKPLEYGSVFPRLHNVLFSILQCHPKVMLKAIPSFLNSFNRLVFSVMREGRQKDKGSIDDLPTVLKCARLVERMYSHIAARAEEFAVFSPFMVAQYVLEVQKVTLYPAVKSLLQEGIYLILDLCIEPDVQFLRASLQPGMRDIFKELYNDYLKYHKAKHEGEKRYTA
Sequence of UniProt Q9H6Y2 (Q9H6Y2 whole entry, looked up): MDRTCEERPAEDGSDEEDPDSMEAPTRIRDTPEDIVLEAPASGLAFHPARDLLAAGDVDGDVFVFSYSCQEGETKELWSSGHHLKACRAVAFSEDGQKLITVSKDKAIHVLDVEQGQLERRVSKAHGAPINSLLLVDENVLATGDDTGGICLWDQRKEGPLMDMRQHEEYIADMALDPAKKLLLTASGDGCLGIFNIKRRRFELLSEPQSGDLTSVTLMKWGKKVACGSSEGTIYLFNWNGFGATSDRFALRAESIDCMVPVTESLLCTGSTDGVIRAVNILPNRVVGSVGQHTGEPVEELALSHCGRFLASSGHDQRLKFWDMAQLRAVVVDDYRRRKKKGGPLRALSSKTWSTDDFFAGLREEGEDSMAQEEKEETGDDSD
Sequence of UniProt Q9H832 (Q9H832 whole entry, looked up): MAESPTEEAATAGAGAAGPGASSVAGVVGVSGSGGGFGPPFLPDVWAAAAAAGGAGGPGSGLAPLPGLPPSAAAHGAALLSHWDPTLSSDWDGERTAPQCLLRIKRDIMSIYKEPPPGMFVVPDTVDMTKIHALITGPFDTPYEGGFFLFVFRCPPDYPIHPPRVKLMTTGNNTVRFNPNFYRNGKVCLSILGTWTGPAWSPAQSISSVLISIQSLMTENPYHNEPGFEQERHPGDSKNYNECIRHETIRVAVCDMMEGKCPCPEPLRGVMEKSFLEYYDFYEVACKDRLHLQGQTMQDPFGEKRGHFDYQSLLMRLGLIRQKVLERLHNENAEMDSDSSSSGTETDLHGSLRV
Sequence of UniProt Q9Y2I8 (Q9Y2I8 whole entry, looked up): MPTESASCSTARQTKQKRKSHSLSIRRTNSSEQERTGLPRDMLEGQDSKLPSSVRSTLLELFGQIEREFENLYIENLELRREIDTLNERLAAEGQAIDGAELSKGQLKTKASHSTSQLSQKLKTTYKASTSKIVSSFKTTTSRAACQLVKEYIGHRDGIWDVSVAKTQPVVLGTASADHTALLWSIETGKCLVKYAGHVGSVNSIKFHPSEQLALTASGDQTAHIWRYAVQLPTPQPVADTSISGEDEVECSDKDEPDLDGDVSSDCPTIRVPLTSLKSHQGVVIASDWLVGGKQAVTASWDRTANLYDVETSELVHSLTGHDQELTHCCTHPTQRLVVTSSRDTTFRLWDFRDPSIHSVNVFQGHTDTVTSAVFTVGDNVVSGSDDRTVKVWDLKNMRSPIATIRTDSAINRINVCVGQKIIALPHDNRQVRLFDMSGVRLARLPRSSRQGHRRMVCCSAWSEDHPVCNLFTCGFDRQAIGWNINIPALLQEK
Sequence of UniProt Q3KQV9 (Q3KQV9 whole entry, looked up): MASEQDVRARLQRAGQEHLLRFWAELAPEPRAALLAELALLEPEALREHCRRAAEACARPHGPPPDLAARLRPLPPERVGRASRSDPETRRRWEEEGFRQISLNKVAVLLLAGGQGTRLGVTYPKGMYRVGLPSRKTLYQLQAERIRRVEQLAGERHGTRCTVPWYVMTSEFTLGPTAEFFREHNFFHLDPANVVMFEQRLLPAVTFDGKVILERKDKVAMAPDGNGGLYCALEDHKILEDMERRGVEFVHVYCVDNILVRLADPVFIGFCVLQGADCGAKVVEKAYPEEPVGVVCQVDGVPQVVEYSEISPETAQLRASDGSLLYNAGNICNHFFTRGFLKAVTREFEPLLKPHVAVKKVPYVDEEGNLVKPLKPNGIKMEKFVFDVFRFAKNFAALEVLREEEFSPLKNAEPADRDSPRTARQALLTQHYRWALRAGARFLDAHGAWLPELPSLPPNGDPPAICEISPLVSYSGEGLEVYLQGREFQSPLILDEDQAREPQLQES
Sequence of UniProt Q8IWB7 (Q8IWB7 whole entry, looked up): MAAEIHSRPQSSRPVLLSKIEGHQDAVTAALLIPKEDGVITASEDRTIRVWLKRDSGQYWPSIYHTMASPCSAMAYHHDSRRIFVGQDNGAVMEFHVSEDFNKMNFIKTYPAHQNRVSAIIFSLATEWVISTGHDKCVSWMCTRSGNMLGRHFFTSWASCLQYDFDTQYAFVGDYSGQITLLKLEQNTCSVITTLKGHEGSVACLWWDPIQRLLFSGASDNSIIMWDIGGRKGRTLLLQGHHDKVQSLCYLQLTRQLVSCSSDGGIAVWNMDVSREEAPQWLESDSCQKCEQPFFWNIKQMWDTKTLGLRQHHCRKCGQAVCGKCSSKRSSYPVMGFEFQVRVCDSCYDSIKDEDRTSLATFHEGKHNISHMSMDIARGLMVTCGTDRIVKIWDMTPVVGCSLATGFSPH

Compound in this experiment: CC1Cc2ccccc2N1C(=O)C1CCCN(C1)C(=O)CCl (mixture of isomers) [TRIM25 ligand 11 (diastereomer mixture)]
The experiment in a line: probe-labelled cysteine peptide fold change vs DMSO (competition) (log2 fold change); higher = less target engagement (more negative = stronger competition). To be noted: 10 µM; THP-1; incubation time: 4 h.
In the case of “WDR37_Q9Y2I8_329_TANLYDVETSELVHSLTGHDQELTHCCTHPTQR (UniProt Q9Y2I8)”, the “probe-labelled cysteine peptide fold change” value was found to be 0.0866.

For “UBE2Z_Q9H832_243_NYNECIR (UniProt Q9H832)”, the “probe-labelled cysteine peptide fold change” value is -0.049.

For “WDR26_Q9H7D7_238_CELTPLK (UniProt Q9H7D7)”, the “probe-labelled cysteine peptide fold change” value was -0.0356.

Regarding “VPS18_Q9P253_947_ADLDELVAAECVYCGELMIR (UniProt Q9P253)”, the “probe-labelled cysteine peptide fold change” value was 0.712.

Regarding “WDR12_Q9GZL7_185_ALHCCR (UniProt Q9GZL7)”, the “probe-labelled cysteine peptide fold change” value worked out at 0.0665.

For the target “WDR55_Q9H6Y2_5_TCEERPAEDGSDEEDPDSMEAPTR (UniProt Q9H6Y2)”, the “probe-labelled cysteine peptide fold change” value was -0.76.

“UBE2E1_P51965_131_IYHCNINSQGVICLDILK (UniProt P51965)”: the “probe-labelled cysteine peptide fold change” value worked out at 0.0832.

For the target “URB2_Q14146_1380_LHNVLFSILQCHPK (UniProt Q14146)”, the “probe-labelled cysteine peptide fold change” value worked out at 0.199.

Turning to “USP34_Q70CQ2_2033_CQVADMK (UniProt Q70CQ2)”, the “probe-labelled cysteine peptide fold change” value was 0.0209.

As to “TYK2_P29597_1140_CPCEVYHLMK (UniProt P29597)”, the “probe-labelled cysteine peptide fold change” value is -0.0795.

Regarding “UAP1L1_Q3KQV9_50_AALLAELALLEPEALREHCR (UniProt Q3KQV9)”, the “probe-labelled cysteine peptide fold change” value worked out at 0.0804.

As for “TTC37_Q6PGP7_600_DFNCWESLGEAYLSR (UniProt Q6PGP7)”, the “probe-labelled cysteine peptide fold change” value stood at 0.0103.

With “WDFY1_Q8IWB7_189_LEQNTCSVITTLK (UniProt Q8IWB7)”, the “probe-labelled cysteine peptide fold change” value was 0.462.

Consider “VCP_P55072_105_LGDVISIQPCPDVK (UniProt P55072)”, for which the “probe-labelled cysteine peptide fold change” value is -0.0602.

As to “TRMT1_Q9NXH9_351_QALVFQCVGCGAFHLQR (UniProt Q9NXH9)”, the “probe-labelled cysteine peptide fold change” value turned out to be 0.147.

Consider “TTC27_Q6P3X3_374_NNPVHTLTEVELLAFTSCLLSQPK (UniProt Q6P3X3)”, for which the “probe-labelled cysteine peptide fold change” value was 0.253.
